{"source": "PubChem BioAssay (NCI)", "experiment_in_all_cases": "NCI-60 one-dose screen, 48 h (100 = growth as untreated, 0 = no growth, -100 = all killed)", "conditions_in_all_cases": "10 µM unless noted", "key": {"DU-145 prostate": {"tested_on": "DU-145 prostate"}, "K-562 leukemia": {"tested_on": "K-562 leukemia"}, "MALME-3M melanoma": {"tested_on": "MALME-3M melanoma"}, "MDA-MB-231 breast": {"tested_on": "MDA-MB-231 breast"}, "RXF 393 renal": {"tested_on": "RXF 393 renal"}, "SF-268 CNS": {"tested_on": "SF-268 CNS"}, "SF-295 CNS": {"tested_on": "SF-295 CNS"}, "SF-539 CNS": {"tested_on": "SF-539 CNS"}, "UACC-257 melanoma": {"tested_on": "UACC-257 melanoma"}, "HCT-15 colon": {"tested_on": "HCT-15 colon"}, "HT29 colon": {"tested_on": "HT29 colon"}, "SNB-75 CNS": {"tested_on": "SNB-75 CNS"}, "SNB-19 CNS": {"tested_on": "SNB-19 CNS"}, "U251 CNS": {"tested_on": "U251 CNS"}, "PC-3 prostate": {"tested_on": "PC-3 prostate"}, "SK-MEL-5 melanoma": {"tested_on": "SK-MEL-5 melanoma"}, "UACC-62 melanoma": {"tested_on": "UACC-62 melanoma"}, "LOX IMVI melanoma": {"tested_on": "LOX IMVI melanoma"}, "SK-MEL-28 melanoma": {"tested_on": "SK-MEL-28 melanoma"}}, "note": "This is part of a sample that, as a whole, favours compounds with a hit. Of some 83,000 tested, about 20% had one in any assay.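 Assay: single dose, 48 h. Readout: percent growth (0 = no net growth; negative = cell death). Active: <10.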 Unmarked numbers belong to inactive results. Calls of active or inactive are those of the source."}
{"molecule": "CCOC(=O)CCC(=O)P(=O)(O)O", "values": [{"measurement": "growth", "setting": "DU-145 prostate", "value": 114, "unit": "%"}, {"measurement": "growth", "setting": "K-562 leukemia", "value": "8.96% (active)"}, {"measurement": "growth", "setting": "MALME-3M melanoma", "value": 103, "unit": "%"}, {"measurement": "growth", "setting": "MDA-MB-231 breast", "value": 119, "unit": "%"}, {"measurement": "growth", "setting": "RXF 393 renal", "value": 122, "unit": "%"}, {"measurement": "growth", "setting": "SF-268 CNS", "value": 114, "unit": "%"}, {"measurement": "growth", "setting": "SF-295 CNS", "value": 101, "unit": "%"}, {"measurement": "growth", "setting": "SF-539 CNS", "value": 101, "unit": "%"}, {"measurement": "growth", "setting": "UACC-257 melanoma", "value": 93, "unit": "%"}, {"measurement": "growth", "setting": "HCT-15 colon", "value": 108, "unit": "%"}, {"measurement": "growth", "setting": "HT29 colon", "value": 95.9, "unit": "%"}, {"measurement": "growth", "setting": "SNB-75 CNS", "value": 146, "unit": "%"}, {"measurement": "growth", "setting": "SNB-19 CNS", "value": 92.6, "unit": "%"}, {"measurement": "growth", "setting": "U251 CNS", "value": 102, "unit": "%"}, {"measurement": "growth", "setting": "PC-3 prostate", "value": 62.8, "unit": "%"}, {"measurement": "growth", "setting": "SK-MEL-5 melanoma", "value": 104, "unit": "%"}, {"measurement": "growth", "setting": "UACC-62 melanoma", "value": 96.6, "unit": "%"}, {"measurement": "growth", "setting": "LOX IMVI melanoma", "value": 104, "unit": "%"}, {"measurement": "growth", "setting": "SK-MEL-28 melanoma", "value": 93.6, "unit": "%"}]}
{"molecule": "COC(=O)CNC(=O)c1ccc(NC(=O)c2[nH]c(C)c(Cl)c2Cl)c(O[C@H]2CCNC2)c1", "values": [{"measurement": "growth", "setting": "DU-145 prostate", "value": 110, "unit": "%"}, {"measurement": "growth", "setting": "K-562 leukemia", "value": 90.7, "unit": "%"}, {"measurement": "growth", "setting": "MALME-3M melanoma", "value": 109, "unit": "%"}, {"measurement": "growth", "setting": "MDA-MB-231 breast", "value": 105, "unit": "%"}, {"measurement": "growth", "setting": "RXF 393 renal", "value": 111, "unit": "%"}, {"measurement": "growth", "setting": "SF-268 CNS", "value": 102, "unit": "%"}, {"measurement": "growth", "setting": "SF-295 CNS", "value": 105, "unit": "%"}, {"measurement": "growth", "setting": "SF-539 CNS", "value": 98, "unit": "%"}, {"measurement": "growth", "setting": "UACC-257 melanoma", "value": 103, "unit": "%"}, {"measurement": "growth", "setting": "HCT-15 colon", "value": 107, "unit": "%"}, {"measurement": "growth", "setting": "HT29 colon", "value": 108, "unit": "%"}, {"measurement": "growth", "setting": "SNB-75 CNS", "value": 94.8, "unit": "%"}, {"measurement": "growth", "setting": "SNB-19 CNS", "value": 102, "unit": "%"}, {"measurement": "growth", "setting": "U251 CNS", "value": 101, "unit": "%"}, {"measurement": "growth", "setting": "PC-3 prostate", "value": 96.8, "unit": "%"}, {"measurement": "growth", "setting": "SK-MEL-5 melanoma", "value": 101, "unit": "%"}, {"measurement": "growth", "setting": "UACC-62 melanoma", "value": 98.7, "unit": "%"}, {"measurement": "growth", "setting": "LOX IMVI melanoma", "value": 94.4, "unit": "%"}, {"measurement": "growth", "setting": "SK-MEL-28 melanoma", "value": 115, "unit": "%"}]}
{"molecule": "Nc1nc(N)c2c(n1)NC(c1cccc(Nc3ccnc4cc(C(F)(F)F)ccc34)c1)CC(c1ccc(Cl)cc1)=N2", "note": "(stereo unspecified)", "values": [{"measurement": "growth", "setting": "DU-145 prostate", "value": 69.5, "unit": "%"}, {"measurement": "growth", "setting": "K-562 leukemia", "value": 10.5, "unit": "%"}, {"measurement": "growth", "setting": "MALME-3M melanoma", "value": 50.8, "unit": "%"}, {"measurement": "growth", "setting": "MDA-MB-231 breast", "value": 54.4, "unit": "%"}, {"measurement": "growth", "setting": "RXF 393 renal", "value": 37.6, "unit": "%"}, {"measurement": "growth", "setting": "SF-268 CNS", "value": 55.2, "unit": "%"}, {"measurement": "growth", "setting": "SF-295 CNS", "value": 48.4, "unit": "%"}, {"measurement": "growth", "setting": "SF-539 CNS", "value": 80.8, "unit": "%"}, {"measurement": "growth", "setting": "UACC-257 melanoma", "value": 87.3, "unit": "%"}, {"measurement": "growth", "setting": "HCT-15 colon", "value": 20.3, "unit": "%"}, {"measurement": "growth", "setting": "HT29 colon", "value": 10.6, "unit": "%"}, {"measurement": "growth", "setting": "SNB-75 CNS", "value": 47.9, "unit": "%"}, {"measurement": "growth", "setting": "SNB-19 CNS", "value": 62.8, "unit": "%"}, {"measurement": "growth", "setting": "U251 CNS", "value": 36.7, "unit": "%"}, {"measurement": "growth", "setting": "PC-3 prostate", "value": 32.4, "unit": "%"}, {"measurement": "growth", "setting": "SK-MEL-5 melanoma", "value": 47.2, "unit": "%"}, {"measurement": "growth", "setting": "UACC-62 melanoma", "value": 76.3, "unit": "%"}, {"measurement": "growth", "setting": "LOX IMVI melanoma", "value": 37.5, "unit": "%"}, {"measurement": "growth", "setting": "SK-MEL-28 melanoma", "value": 80.7, "unit": "%"}]}
{"molecule": "O=c1n(C2OC(CO)C(O)C2O)ccc2nccn12", "note": "(stereo unspecified)", "values": [{"measurement": "growth", "setting": "DU-145 prostate", "value": 107, "unit": "%"}, {"measurement": "growth", "setting": "K-562 leukemia", "value": 102, "unit": "%"}, {"measurement": "growth", "setting": "MALME-3M melanoma", "value": 112, "unit": "%"}, {"measurement": "growth", "setting": "MDA-MB-231 breast", "value": 117, "unit": "%"}, {"measurement": "growth", "setting": "RXF 393 renal", "value": 162, "unit": "%"}, {"measurement": "growth", "setting": "SF-268 CNS", "value": 107, "unit": "%"}, {"measurement": "growth", "setting": "SF-295 CNS", "value": 108, "unit": "%"}, {"measurement": "growth", "setting": "SF-539 CNS", "value": 112, "unit": "%"}, {"measurement": "growth", "setting": "UACC-257 melanoma", "value": 100, "unit": "%"}, {"measurement": "growth", "setting": "HCT-15 colon", "value": 105, "unit": "%"}, {"measurement": "growth", "setting": "HT29 colon", "value": 108, "unit": "%"}, {"measurement": "growth", "setting": "SNB-75 CNS", "value": 95.5, "unit": "%"}, {"measurement": "growth", "setting": "SNB-19 CNS", "value": 114, "unit": "%"}, {"measurement": "growth", "setting": "U251 CNS", "value": 99, "unit": "%"}, {"measurement": "growth", "setting": "PC-3 prostate", "value": 104, "unit": "%"}, {"measurement": "growth", "setting": "SK-MEL-5 melanoma", "value": 114, "unit": "%"}, {"measurement": "growth", "setting": "UACC-62 melanoma", "value": 111, "unit": "%"}, {"measurement": "growth", "setting": "LOX IMVI melanoma", "value": 111, "unit": "%"}, {"measurement": "growth", "setting": "SK-MEL-28 melanoma", "value": 113, "unit": "%"}]}
